Measurements: PubChem BioAssay AID1645875 (National Center for Advancing Translational Sciences (NCATS), 2021)
Records with an inconclusive call do not appear. Active and inactive are the calls of the source. Calls follow the shape of the dose curve; as a rule, active = well fitted inhibition curve with a large enough effect; inconclusive = small, poorly fitted or top-dose-only effect; inactive = no such curve, though single readings can be large or run the other way.

Each compound was assayed against N-terminal Xaa-Pro-Lys N-methyltransferase 1 (Homo sapiens) (UniProt Q9BV86) (assay: Orthogonal qHTS for Inhibitors of N-terminal methyltransferase 1 (NTMT1): ThioGlo Assay). Details: NTMT1 SAHH-coupled ThioGlo fluorescence, 30 min; series mostly up to 84.5 µM.
Chain of N-terminal Xaa-Pro-Lys N-methyltransferase 1 (Homo sapiens) (Q9BV86 whole entry, looked up): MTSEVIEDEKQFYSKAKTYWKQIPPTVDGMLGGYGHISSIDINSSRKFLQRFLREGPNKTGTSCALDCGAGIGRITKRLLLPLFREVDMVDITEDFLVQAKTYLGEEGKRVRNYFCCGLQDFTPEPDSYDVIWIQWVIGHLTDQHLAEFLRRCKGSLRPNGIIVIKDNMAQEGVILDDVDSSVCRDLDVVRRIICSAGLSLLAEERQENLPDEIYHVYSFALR
Description: Assay Submitter (PI): Rong Huang Ph.D. Purdue University, West Lafayette, IN 47907 The N-terminal methytransferase 1 is the first methyltransferase that methylates protein alpha-N-amines and plays an important role in regulating cell mitosis, chromatin interactions and DNA repair. It is observed to be over-expressed in various cancer patient tissues like malignant melanoma and colorectal cancer tissues. Knockdown of NTMT1 in cancer cells causes cell mitotic defects and enhances sensitivity to DNA damaging chemotherapeutics. […] These critical cellular processes in which NTMT1 is implicated, coupled with emerging links to cellular dysfunction, strengthen the inference that NTMT1 is a compelling novel anticancer target. Progress have been made in understanding the molecular properties of NTMT1 and the biological consequences of protein alpha-N-terminal methylation, but there are no specific small molecule probes available for NTMT1 to fully characterize its MTase activity. To address this unmet need, a panel of assay is created and established to enable quantitative high-throughput screening (qHTS) for novel, potent, and selective small molecule NTMT1 inhibitors. Two orthogonal qHTS that use different reagents (ThioGlo vs. MTaseGlo) are developed for primary robotic screening against the NCATS chemical library of more than 400,000 small molecules. Identified inhibitors are reacquired, validated, and further characterized. […] Early Translation Branch (ETB) National Center for Advancing Translational Sciences (NCATS) National Institute of Health (NIH)
Materials: NTMT1 enzyme, substrate SPKRIA, control peptide RCC1-6 is provided by the Huang laboratory. MTaseGlo Assay: PROTOCOL TABLE; SEQUENCE No. (e.g., 1, 2, 3, etc.); […] (e.g., Cells, Incubation, Reagent, etc.); VALUE; DESCRIPTION 1; Enzyme; 3 uL; Dispense enzyme mixture (final concentrations of 125 nM NTMT1) into Greiner 1536-well black / solid bottom assay plate (Greiner Bio One, Monroe, NC). 2; Compounds; 23 nL; Compounds (at various concentration) and 1uM final concentration of RCC1-6 (SPKRIA) control were transferred via a Kalypsys Pin Tool (Wako USA) equipped with a 1536-slotted pin array (Wako Automation, Richmond, VA). 3; Incubation; 1 min; Incubate at room temperature. 4; Substrate; 1 uL; Dispense 1 uL of substrate solution (100uM SAM, 10uM SAHH, 15uM ThioGlo3 final concentration) was added to the wells bringing the final assay volume to 4uL. The assay plate was covered with metal lids. 5; Detection; Fluorescence; Initial fluorescence readout (background signal) was detected using the ViewLux microplate imager with an excitation filter of 340 nm and 450 nm emission filter. 6; Incubation; 30 min; Assay plates were incubation at room temperature in the dark. 7; Detection; Fluorescence; Final fluorescence readout was detected using the ViewLux microplate imager with an excitation filter of 340 nm and 450 nm emission filter. The data was normalized to the background fluorescence.

SMILES	Potency
CN[C@@H]1C[C@@H](c2ccc(Cl)c(Cl)c2)c2ccccc21	inactive
C[N+]1(C)C2CCC1CC(OC(=O)c1c[nH]c3ccccc13)C2 (stereo unspecified)	1940 nM (active)
NC1CCc2cc(O)c(O)cc2C1 (stereo unspecified)	10900 nM (active)
NC(=O)CI	6890 nM (active)
C[N+]1(C)CCN(c2ccccc2)CC1	2740 nM (active)
C[N+](C)(C)CC#CCN1CCCC1=O	1540 nM (active)
